DAX1 inh-1 – DAX1 (NR0B1) inhibition, primary screen. HEK293T StAR-luciferase reporter, SF-1/DAX-1 repression relief. inhibition, % at 6.8 µM. hit rate 1.1% among 370,000. AID 652010;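 active = inhibition above the mean over all tested compounds plus 3 SD, cut at about 3.6% in these data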;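 also: 0% = DAX-1 cells with DMSO and 100% = cells lacking DAX-1 with DMSO; higher inhibition means more luminescence from relief of DAX-1 repression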
ssDAF12 agonist – activators of S. stercoralis DAF-12 nuclear receptor; HEK293 ssDAF-12/GRIP1 lit1-tk-luc reporter, luminescence; % of 3 µM dafachronic acid response; activation, % at 6.8 µM; hit rate 1% among 370,000; AID 652126;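 active = activation above the mean over all tested compounds plus 3 SD, cut at about 0.9% in these data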;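 also: 0% = DMSO-only wells and 100% = 3 µM delta7-dafachronic acid wells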
hcDAF-12 act – activates DAF-12 receptor from parasite H. contortus. HEK293 hcDAF-12 lit1-tk-luc reporter, luminescence; 0% DMSO, 100% Δ7-dafachronic acid. activation, % at 6.8 µM. hit rate 1.4% among 370,000. AID 652067;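 active = activation above the mean of all tested compounds plus 3 SD, cut at about 5.5% in these data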;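 also: 100% = response to 3 µM Δ7-dafachronic acid high control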
DAX1 inh-2 – inhibitors of human orphan nuclear receptor DAX1 (NR0B1); P51843; HEK293 Gal4-DAX1 luciferase reporter, luminescence; hit rate 0.99% among 340,000; inhibition, % at 6.75 µM;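 active = inhibition above the mean over all tested compounds plus 3 SD, cut at about 4.2% in these data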;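 also: 0% = DAX1-transfected cells with DMSO and 100% = empty-vector control cells with DMSO; inhibition shows as a rise in luminescence from relieved DAX1 repression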
Target sequence (P51843 207-470 limits assumed): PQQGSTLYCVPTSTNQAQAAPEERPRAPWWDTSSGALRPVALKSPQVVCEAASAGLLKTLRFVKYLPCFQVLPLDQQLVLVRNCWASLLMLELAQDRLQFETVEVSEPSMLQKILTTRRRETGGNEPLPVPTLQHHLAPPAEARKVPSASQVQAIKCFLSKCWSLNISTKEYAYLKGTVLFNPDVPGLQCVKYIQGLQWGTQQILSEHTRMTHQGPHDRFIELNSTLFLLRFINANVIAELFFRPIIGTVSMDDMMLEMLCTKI
hgDAF-12 ag – hgDAF-12 agonism, primary luciferase screen; HEK293 GAL4-hgDAF12 UAS-luciferase reporter, agonist luminescence; normalized to butyrate control; activation, % at 6.8 µM; hit rate 1.8% among 370,000; AID 687014;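 active = activation above a cutoff set at the mean of all screened compounds plus 3 SD, cut at about 10% in these data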;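 also: 0% = DMSO wells and 100% = sodium butyrate wells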
* = called active by the depositor; . = no result given. Hits are enriched below; roughly 4.1% of the tested compounds scored in any of these assays.

SMILES	DAX1 inh-1	ssDAF12 agonist	hcDAF-12 act	DAX1 inh-2	hgDAF-12 ag
CCOc1ccccc1NC(=O)COC(=O)c1cc[n+]([O-])cc1	-0.1	0.0	-1.1	5.4*	-2.2
COc1cccc(NC(=O)CN(C2=NC3CS(=O)(=O)CC3S2)c2cccc(C)c2)c1 (stereo unspecified)	-0.2	1.2*	0.2	0.2	0.5
Cc1ccccc1-n1ncc(C(C)NC(=O)c2ccco2)c1C (stereo unspecified)	0.5	-0.2	0.6	0.7	3.5
Cc1cc(C)c(C#N)c(SCc2nc3ccccc3c(=O)[nH]2)n1	2.3	0.5	3.4	0.3	9.6
O=C(COC(=O)CNC(=O)c1ccccc1)NCc1ccc2c(c1)OCO2	0.9	-1.5	0.3	-0.6	1.7
CCOc1ccccc1C(=O)NCC(=O)N(C)CC(=O)Nc1ccc(N2CCOCC2)cc1	-0.1	-1.4	-1.1	-0.3	-1.8
O=c1c(C=NCc2ccccc2)c(NCc2ccccc2)nc2ccccn12	-0.6	-1.2	0.2	4.5*	-0.8
CCOC(=O)C=C(OC(=O)c1ccc(OC)cc1)c1ccccc1	-1.2	-2.0	1.2	-0.5	-3.0
Cc1cc(C)n2nc(SCc3nc4ccccc4[nH]3)nc2n1	0.0	-1.4	-1.7	4.5*	-1.3
O=C(NCc1ccccc1)C(c1ccccc1)n1c(=O)c(-c2cc3ccccc3[nH]2)nc2ccccc21 (stereo unspecified)	2.1	0.3	3.5	.	4.1
CC1=CCC(C(=O)O)C(C(=O)Nc2cccnc2)C1 (stereo unspecified)	0.8	1.7*	2.1	2.8	1.8
O=C(c1cccc(F)c1)N(Cc1ccccn1)CC1CCCO1 (stereo unspecified)	0.3	-0.2	-1.3	.	-0.5
O=C(/C=C/c1ccc(F)cc1)NC(=S)Nc1ccccc1O	-0.2	-1.4	-1.2	-0.3	3.3
OCC(O)CNC(=S)NC1CCCCC1 (stereo unspecified)	0.3	-1.4	-0.8	4.9*	0.1
O=C(c1ccccc1)c1cccc[n+]1[O-]	-0.1	-1.4	-1.3	6.2*	0.2
Cc1cc(/C=N/NC(=O)c2cccc(F)c2)c(C)n1-c1ccccc1	1.9	0.4	2.1	4.5*	11.0*
CCN1CCCCC(NC(=O)c2cccc(C(F)(F)F)c2)C1=O (stereo unspecified)	-0.5	-1.0	-0.6	.	-0.5
COc1ccc(Cc2nc3ccc(C(=O)NCC(C)(C)OC)cc3o2)cc1	1.6	-0.2	4.3	4.6*	8.9
COc1ccc(CN2CCN(S(=O)(=O)c3ccc(F)cc3)CC2)cc1OC	0.0	-1.6	-1.6	-1.2	-0.4
O=C(N[C@@H](Cc1cccnc1)C(=O)N1CCC[C@H]1C(=O)NCCc1ccccc1Cl)C1CCCC1	0.5	-1.0	-1.2	.	0.5
CC1CC(c2ccccc2)=Nc2ccccc2N1 (stereo unspecified)	0.7	-0.1	5.7*	-0.2	8.2
COc1ccc(-c2ccc(-c3nnn(CC(C)=O)n3)cc2)cc1	0.1	-1.4	1.5	-0.3	8.0
Cc1cc(/C=C(\C#N)C(=O)O)c(C)n1C1CC1	-0.4	-0.4	-1.1	-0.4	1.5
CCOc1ccc2c(c1)ncn2Cc1ccccc1	0.6	-1.4	0.0	4.7*	0.5
CNc1nc(-c2ccc3c(c2)CCN3C(=O)c2cccc(F)c2)cs1	-0.9	-1.1	0.3	0.0	10.7*
SMILES	DAX1 inh-1	ssDAF12 agonist	hcDAF-12 act	DAX1 inh-2	hgDAF-12 ag
O=C1C(=O)N(c2ccc(O)cc2)C(c2ccccc2[N+](=O)[O-])/C1=C(\O)c1ccccc1 (stereo unspecified)	0.1	2.2*	5.5	2.0	3.1
N=c1cc(C2(O)CCCCC2)n2c(nc3ccccc32)s1	3.6*	0.3	3.4	1.5	10.7*
O=S(=O)(c1cnc(Cl)c(Cl)c1)N1CCN(c2ncccn2)CC1	-0.7	-1.0	-1.1	1.1	-1.0
O=C1C2C3C=CC(O3)C2C(=O)N1N=Cc1ccc2c(c1)OCO2 (stereo unspecified)	0.6	-0.9	0.8	2.5	0.0
CSc1ccccc1C(=O)Nc1ccc2c(c1)CCC2	0.3	-0.2	1.8	0.7	7.0
COc1cccc(-c2ccc(CC[C@H]3O[C@H]4CC[C@@H](CO)O[C@H]4C[C@H]3NS(C)(=O)=O)cc2)c1	0.0	-1.1	-0.6	.	2.0
Cc1ccc(C2=NN(C(=O)CCC(=O)O)C(c3ccc4c(c3)OCO4)C2)cc1 (stereo unspecified)	0.1	-1.4	1.3	0.5	0.4
O=C(O)CCC(=O)Nc1ccccc1C(=O)N1CCN(c2ccc(Cl)cc2)CC1	0.5	-0.7	-1.0	6.8*	2.8
CCc1noc(C)c1C(=O)Nc1nc2c(C)cccc2s1	-0.1	-0.8	0.5	4.0	5.6
